Data reported in PubChem BioAssay (Tox21).
“And” between values parts separate entries of the source, which are not always exact repeats. Identical values can stand only once. Inconclusive results are not listed. The source made the active and inactive calls. Unless noted, calls follow the shape of the dose curve; as a rule, active = well fitted curve in the direction sought with a large enough effect in the repeat runs; inconclusive = weak or mixed curves; inactive = no such curve, though single readings can be large; an effect the other way counts as inactive or inconclusive.

How the values were obtained:
[1] = qHTS assay to identify small molecule antagonists of the androgen receptor (AR) signaling pathway using the MDA cell line in the presence of 0.5 nM R1881 - cell viability counter screen (AID 1259242); also: nearly all actives have a fitted effect of over 45% in size; also: potency is read from the fitted curve at half-maximal effect
How it was run: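 Live-cell protease activity was measured by CellTiter-Fluor fluorescence after 30 min. Before that, MDA-kb2 MMTV-luciferase cells had 16 hr at 37C without CO2, exposed to test compounds and 0.5 nM R1881 final.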

[2] = biological target: Androgen receptor (Homo sapiens) (UniProt P10275); assay: qHTS assay to identify small molecule antagonists of the androgen receptor (AR) signaling pathway using the MDA cell line in the presence of 0.5 nM R1881 (AID 1259243); also: nearly all actives have a fitted effect of over 50% in size; also: potency is read from the fitted curve at half-maximal effect
How it was run: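 Luminescent reporter readout (ONE-Glo, 30 min, room temperature) after 16 hr co-treatment of MDA-kb2 cells with test compounds and 0.5 nM R1881 final, at 37C without CO2. The MMTV-driven luciferase responds to both AR and GR.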

[3] = biological target: Estrogen receptor (Homo sapiens) (UniProt P03372); assay: qHTS assay to identify small molecule antagonists of the estrogen receptor alpha (ER-alpha) signaling pathway using the BG1 cell line in the presence of 0.1 nM 17-beta-estradiol (AID 1259244); also: nearly all actives have a fitted effect of over 50% in size; also: potency is read from the fitted curve at half-maximal effect
How it was run: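 Luciferase luminescence (ONE-Glo, 30 min at room temperature) was read after 22 hr at 37C exposure to compounds plus 17beta-estradiol at 0.1 nM final. Cells were VM7Luc4E2 with endogenous ER-alpha and an ERE-driven luciferase, pre-cultured 5 days in hormone-depleted medium.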

[4] = qHTS assay to identify small molecule HDAC inhibitors - cell viability counter screen (AID 1259365); also: series mostly up to about 92 µM; nearly all actives have a fitted effect of over 50% in size
How it was run: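 Following a 2hr exposure of overnight-plated wild-type HCT-116 cells to DMSO-delivered compounds, CellTiter-Glo was added and luminescence recorded after 30min at room temperature.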

[5] = qHTS assay to identify small molecule agonists of the sonic hedgehog signaling (Shh) pathway - cell viability counter screen (AID 1259366); also: nearly all actives have a fitted effect of over 50% in size; also: potency is read from the fitted curve at half-maximal effect
How it was run: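 After a 4hr attachment at 37C, NIH/3T3 cells bearing an integrated Gli1-driven luciferase reporter were dosed with compounds. Treatment lasted 24hr, with the final hour including CellTiter-Fluor for a fluorescence viability measurement.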

[6] = qHTS assay to identify small molecule antagonists of the sonic hedgehog signaling (Shh) pathway - cell viability counter screen (AID 1259367); also: nearly all actives have a fitted effect of over 55% in size; also: potency is read from the fitted curve at half-maximal effect
How it was run: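 Tox21 library chemicals were tested on a Gli1-Luc NIH/3T3 clone (2,000 cells/well) stimulated by conditioned medium; viability was quantified as fluorescence from CellTiter-Fluor reagent added at 23 hr.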

[7] = qHTS assay to identify small molecule agonists of the sonic hedgehog signaling (Shh) pathway (AID 1259368; calls by dose curve;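 also: NIH/3T3-derived 3T3Gli1-Luc cells carrying a stable Gli1-driven firefly luciferase reporter; series mostly up to about 92 µM; nearly all actives have a fitted effect of over 15% in size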)
How it was run: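 Luminescence was read after 30 min at room temperature with luciferase reagent. Before that, 3T3Gli1-Luc cells (NIH/3T3 clone, stable Gli1-Luc reporter; 2,000/well) were exposed to compounds for 24 hr at 37C, 5% CO2, compounds being added 4 hr post-plating.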

[8] = qHTS assay to identify small molecule antagonists of the sonic hedgehog signaling (Shh) pathway (AID 1259369; calls by dose curve; also: nearly all actives have a fitted effect of over 45% in size; also: potency is read from the fitted curve at half-maximal effect)
How it was run: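 Antagonist mode: compound added to 3T3 Gli1-Luc cells followed by conditioned-medium stimulation, 24 h at 37 C, 5% CO2. Inhibition taken as loss of Gli1-driven luciferase luminescence.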

[9] = qHTS assay to identify small molecule HDAC inhibitors (AID 1259364); also: nearly all actives have a fitted effect of over 45% in size; also: potency is read from the fitted curve at half-maximal effect
How it was run: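 Luminescence read after 30 min room-temperature HDAC-Glo incubation measures cellular class I/II HDAC activity. Compounds were applied for 2 hr at 37 C to HCT-116 wild-type cells seeded the day before.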

[10] = qHTS assay to identify small molecule phospholipidosis (PLD) inducers (AID 1259344; active = well fitted curve in the direction sought with a large enough effect; an effect the other way counts as inactive or inconclusive; also: potency is read from the fitted curve at half-maximal effect)
How it was run: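 Image-based: LipidTOX Red pit count/intensity per well and per cell; HepG2, 24 h compound at 37 C, PFA fixation, Hoechst counterstain.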

Measured: Potency

Androgen receptor (Homo sapiens), sequence (P10275 whole entry, looked up): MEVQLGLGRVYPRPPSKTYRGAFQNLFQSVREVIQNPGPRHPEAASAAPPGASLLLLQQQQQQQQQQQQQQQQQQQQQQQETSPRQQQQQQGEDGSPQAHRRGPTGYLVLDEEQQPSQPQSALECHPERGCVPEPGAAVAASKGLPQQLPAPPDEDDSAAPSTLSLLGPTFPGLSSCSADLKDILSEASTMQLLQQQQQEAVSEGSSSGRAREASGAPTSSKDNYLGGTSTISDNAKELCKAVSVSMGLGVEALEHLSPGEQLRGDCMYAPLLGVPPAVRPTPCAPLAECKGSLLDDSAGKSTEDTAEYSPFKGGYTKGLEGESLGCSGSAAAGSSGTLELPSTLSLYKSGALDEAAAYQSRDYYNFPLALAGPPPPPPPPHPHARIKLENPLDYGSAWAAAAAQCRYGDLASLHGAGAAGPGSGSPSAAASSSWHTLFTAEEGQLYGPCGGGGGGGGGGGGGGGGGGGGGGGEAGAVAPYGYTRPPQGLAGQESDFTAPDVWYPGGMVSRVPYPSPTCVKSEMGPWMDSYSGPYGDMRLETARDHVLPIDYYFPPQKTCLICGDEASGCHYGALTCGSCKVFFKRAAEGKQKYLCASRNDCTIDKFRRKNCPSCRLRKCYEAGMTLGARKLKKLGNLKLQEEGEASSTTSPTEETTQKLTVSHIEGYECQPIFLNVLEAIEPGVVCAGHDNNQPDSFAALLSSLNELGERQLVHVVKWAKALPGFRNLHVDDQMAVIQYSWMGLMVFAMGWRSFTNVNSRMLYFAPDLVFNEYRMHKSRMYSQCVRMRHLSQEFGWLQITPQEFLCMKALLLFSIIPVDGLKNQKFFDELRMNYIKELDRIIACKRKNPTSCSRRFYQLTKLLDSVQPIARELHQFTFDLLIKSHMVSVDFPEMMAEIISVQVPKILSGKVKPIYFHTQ
Estrogen receptor (Homo sapiens), sequence (P03372 whole entry, looked up): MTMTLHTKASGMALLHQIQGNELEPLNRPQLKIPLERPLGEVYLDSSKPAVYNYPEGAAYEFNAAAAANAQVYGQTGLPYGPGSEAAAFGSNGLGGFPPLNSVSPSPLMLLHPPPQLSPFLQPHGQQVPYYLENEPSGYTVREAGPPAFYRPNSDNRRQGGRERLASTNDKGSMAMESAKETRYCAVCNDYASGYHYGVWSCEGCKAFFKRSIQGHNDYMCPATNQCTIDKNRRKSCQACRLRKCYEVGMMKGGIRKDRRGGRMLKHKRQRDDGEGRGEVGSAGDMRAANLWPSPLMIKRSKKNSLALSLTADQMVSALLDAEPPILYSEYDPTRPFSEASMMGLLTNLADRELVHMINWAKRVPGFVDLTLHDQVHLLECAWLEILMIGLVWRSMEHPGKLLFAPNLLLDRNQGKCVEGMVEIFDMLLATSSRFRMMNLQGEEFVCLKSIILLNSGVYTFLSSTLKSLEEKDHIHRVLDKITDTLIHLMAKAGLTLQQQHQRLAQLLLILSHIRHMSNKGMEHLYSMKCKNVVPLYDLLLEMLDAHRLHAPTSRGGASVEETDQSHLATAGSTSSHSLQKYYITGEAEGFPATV

COP(=O)(CCC(=O)NCO)OC
inactive: [1] | [2] | [3] | [4] | [5] | [6] | [7] | [8]

C=CC(=O)OCC(COC(=O)C=C)(COC(=O)C=C)COC(=O)C=C
active: [1] 13.7 µM | [2] 4.33 µM | [3] 15.4 µM | [5] 5.45 µM | [6] 7.7 µM
inactive: [9] | [7]

CCOC(=O)C1(c2ccccc2)CCN(CCC(C#N)(c2ccccc2)c2ccccc2)CC1
active: [2] 29.8 µM
inactive: [1] | [3] | [10] | [4] | [5] | [6]

N#CC(Cl)Cl
inactive: [1] | [2] | [9] | [4] | [5] | [6] | [7]

COc1ccc([N+](=O)[O-])cc1O
inactive: [1] | [2] | [3] | [9] | [4] | [5] | [8]

CCC(C)(C)C(=O)OC1=C(c2ccc(Cl)cc2Cl)C(=O)OC12CCCCC2
inactive: [1] | [2] | [9] | [4] | [5] | [6] | [7]

CCc1ccccc1C
inactive: [1] | [2] | [3] | [9] | [4] | [5] | [6] | [7] | [8]

COP(N)(=S)OC
inactive: [1] | [2] | [3] | [9] | [4] | [5] | [6] | [7] | [8]

CC(=O)c1ccc(-c2ccccc2)cc1
inactive: [1] | [3] | [4] | [5] | [6] | [7] | [8]
active: [2] 19.3 µM

CC(=O)C(Cl)(Cl)Cl
active: [1] 14.8 µM | [2] 9.35 µM | [3] 11.8 µM | [5] 20.9 µM | [6] 16.6 µM
inactive: [9] | [4] | [7]

C[C@H]1O[C@@H](O[C@H]2[C@@H](O)C[C@H](O[C@H]3[C@@H](O)C[C@H](O[C@H]4CC[C@@]5(C)[C@H](CC[C@@H]6[C@@H]5CC[C@]5(C)[C@@H](C7=CC(=O)OC7)CC[C@]65O)C4)O[C@@H]3C)O[C@@H]2C)C[C@H](O)[C@@H]1O
inactive: [1] | [2] | [9] | [4] | [5] | [7] | [8]
active: [10] 2 µM

BrCC(Br)c1ccccc1 (stereo unspecified)
inactive: [1] | [2] | [3] | [9] | [4] | [5] | [6] | [7] | [8]

CN(C)CCc1c[nH]c2ccc(O)cc12
inactive: [1] | [2] | [10] | [9] | [4] | [7]
active: [6] 59.7 µM | [8] 8.43 µM

Nc1ccccc1C(=O)Oc1ccc2ccccc2c1
active: [9] 8.63 µM
inactive: [1] | [2] | [3] | [4] | [5] | [6] | [7]

CCCCOCN(C(=O)CCl)c1c(CC)cccc1CC
inactive: [1] | [3] | [9] | [4] | [7]
active: [2] 30.6 µM

COC(=O)N(C(=O)N1CO[C@@]2(C(=O)OC)Cc3cc(Cl)ccc3C2=N1)c1ccc(OC(F)(F)F)cc1
active: [2] 23.5 µM | [3] 46.9 µM
inactive: [1] | [9] | [4] | [5] | [6]

O=[N+]([O-])c1cc(Cl)ccc1Cl
inactive: [1] | [2] | [3] | [9] | [4] | [5] | [6] | [7] | [8]

CC(=O)O[C@H]1CC[C@@]2(C)C(=CC[C@@H]3[C@@H]2CC[C@]2(C)C(=O)CC[C@@H]32)C1
active: [2] 5.45 µM
inactive: [1] | [10] | [9] | [4] | [5] | [6] | [7]

O=C(NC(=O)c1c(F)cccc1F)Nc1cc(Cl)c(OC(F)(F)C(F)F)c(Cl)c1
inactive: [1] | [2] | [3] | [9] | [4] | [5] | [7] | [8]

C=COCCCl
inactive: [1] | [2] | [3] | [9] | [4] | [5] | [7] | [8]

CCCSP(=O)(OCC)SCCC
inactive: [1] | [2] | [10] | [9] | [4] | [5] | [6] | [8]

COS(=O)(=O)c1ccc(C)cc1
inactive: [1] | [2] | [3] | [9] | [4] | [5] | [6] | [7]

ClC1=C(Cl)C2(Cl)C3C(Cl)C(Cl)CC3C1(Cl)C2(Cl)Cl (stereo unspecified)
active: [2] 60.9 µM and 48.6 µM | [5] 43.1 µM and 61.1 µM
inactive: [1] | [3] | [9] | [4] | [6] | [7] | [8]
